Reference: PubChem BioAssay AID1159580 (chemical genetic matrix, 2015)
Out of some 5,500 compounds screened, about 2,000 (36%) were called active. Another 18% or so got no clear call; they are omitted. Rule as the data show it: active = normalized growth mostly below about 0.91 (no sharp cut-off); inconclusive = no clear call, values can overlap the other calls; inactive = mostly above about 0.92. Some of the results follow.

Assay: chemical genetic growth profiling, strain panel (AID 1159580);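 also: tested at 20 µM; growth read once vehicle control cultures reached saturation at 30 °C; 1 = growth at the plate median or of vehicle wells; lower values mean less growth of the strain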
Conditions: S. cerevisiae deletion strains, growth OD

Measured: normalized growth

CCC(=O)O[C@H](CC(=O)O)C[N+](C)(C)C
inactive: locus YHR030C, strain SLT2, stronger effect = lower value 1.02 | locus YHR079C, strain IRE1, stronger effect = lower value 1.05 | locus YJL095W, strain BCK1, stronger effect = lower value 1.05 | locus YJR066W, strain TOR1, stronger effect = lower value 0.967 | locus YLR113W, strain HOG1, stronger effect = lower value 1.02 | locus YNL183C, strain NPR1, stronger effect = lower value 0.988 | locus YOR231W, strain MKK1, stronger effect = lower value 1.04 | locus YPL256C, strain CLN2, stronger effect = lower value 1.04
